“And” between values parts separate entries of the source, which are not always exact repeats. Equal entries are not always repeated. Results filed as inconclusive are left out. Some structures have more than one record in an assay (separate samples or runs), and their calls can disagree. A number with no mark means an inactive call. The source made the active and inactive calls. Calls follow the shape of the dose curve; as a rule, active = well fitted activation curve with a large enough effect; inconclusive = small, poorly fitted or top-dose-only effect; inactive = no such curve, though single readings can be large or run the other way. Positions of bridges follow the written chain, without caps; N, C: chain ends. Non-standard residues stand in square brackets, D forms with d. Residues, ends and D or L forms follow the SMILES beside them. hArg = N=C(N)NCCCC[C@H](N)C(=O)O; Mpa = O=C(O)CCS
Biological target: Cellular tumor antigen p53 (Homo sapiens) (UniProt P04637)
Assay: Primary qHTS for small molecule compounds that upregulate eGFP-tagged delta133p53alpha (in N-terminal) cells. (AID 2060322); also: nearly all actives have a fitted effect of over 75% in size;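 as to activation: cells pre-induced with doxycycline then dosed without doxycycline; series mostly up to about 56 µM; 0% = DMSO vehicle and 100% = reference activator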
Details: NCI-H358 eGFP-delta133p53alpha fluorescence, 24 h; activation: active compounds read high
Excerpt: Assay Development and Screening Technology
National Center for Advancing Translational Sciences (NCATS),
National Institute of Health (NIH), Rockville, Maryland
Cellular senescence (CS) is one of the hallmarks of aging and age-related diseases. Senescent cells are characterized by an irreversible growth arrest, an increase in senescence-associated beta-galactosidase (SA-beta-gal) activity and p16INK4a expression, an activation of the DNA damage response pathways, and the emergence of a senescence-associated secretory phenotype (SASP).
Delta133p53alpha, a human/primate-specific p53 protein isoform, delays or inhibits the induction of CS and SASP in various types of human cells, including progeria-derived fibroblasts, primary normal astrocytes, and CD8+ T lymphocytes. Induction of delta133p53alpha with small molecule compounds may provide therapeutic opportunities for inhibition of senescence/SASP-associated pathologies in progeria syndromes, astrocyte-mediated neuroprotection in neurodegenerative diseases, and possibly prevention and treatment of a wider range of senescence- and aging-associated diseases.
Here we report the development and validation of a cell-based quantitative high throughput screening (qHTS) assay in 1,536-well format. This qHTS assay uses the NCI-H358 cell line with doxycycline-inducible expression of enhanced green fluorescent protein (eGFP)-tagged delta133p53alpha, which allows efficient and highly quantitative measurement of the protein levels.
PROTOCOL TABLE (as described by Inglese J, Shamu CE and Guy RK. 2007)
SEQUENCE No. (e.g., 1, 2, 3, etc.); […] (e.g., Cells, Incubation, Reagent, etc.); VALUE; DESCRIPTION.
1; Cells; 4uL; 800 doxycycline treated cells / well in doxycycline-free media, 1536-well black, clear-bottom low base Aurora microplates.
2; Compounds; 23 nL; Kalypsis pin tool (Wako) equipped with 1536-well pin heads, 5-azacytidine positive control.
3; Incubation; 24 hr; 37C, 5% CO2; 95% relative humidity.
4; Aspiration; 1x; BioTek EL406 washer dispenser (Agilent).
5; Fixing; 3.5% paraformaldehyde, BioTek EL406 washer dispenser (Agilent).
6; Washing; 1x PBS; BioTek EL406 washer dispenser (Agilent).
7; Nuclei staining; 1:1000 dilution of Hoechst 33342 (Thermofisher), BioTek EL406 washer dispenser (Agilent).
8; Incubation; 20 min; in the dark at room temperature.
9; Washing; 2x, 1x PBS (ThermoFisher), BioTek EL406 washer dispenser (Agilent).
10; Reagent; 10 uL; 1x PBS per well, sealed with clear adhesive tape.
NOTES (numbers refer to sequence numbers above).
1. NCI-H358 cells expressing eGFP-tagged delta133p53alpha were grown in T75 culture flasks and treated with doxycycline for 24h, at 10 ng/ml for eGFP-D133p53a cells (N-terminal cell) and 100 ng/ml for D133p53a-eGFP cells (C-terminal cells). Cells were trypsinized, counted using a Counted 3 Automated Cell Counter (Thermo Fisher), and diluted to a concentration of 200,000 cells/ml. A Multidrop Combi Reagent Dispenser (ThermoFisher) was used to dispense 800 cells/well in […] of doxycycline-free media, into 1536-well black/clear bottom low base plates (AuroraMicroplates).
2. After plating cells, 23 nl of compound library, DMSO vehicle control or positive control (5-azacytidine) were transferred by Pin Tool (Wako). The plate map layout was the same for each plate: (column 1) non-doxycycline treated cells + DMSO vehicle control; (column 2) doxycycline treated cells + DMSO vehicle control baseline; (column 3) doxycycline treated cells + positive control 57.5 uM final concentration 5-azacytidine; (column 4) doxycycline treated cells + serial dilution of 5-azacytidine, 16-point 1:2 titration spanning 1.8 nM to […] final concentration; (columns 5-48) doxycycline treated cells + titration of library compounds.
3. Cells were incubated at 37 °C, 5 % CO2, 95% RH with breathable metal lid for 24h.
4-10. […] After two washes, 10 ul of 1X PBS (Thermo Fisher) was dispensed to each well. Clear adhesive plate seals (VWR) were applied and plates stored at 4 °C.
11. […]
Potency is read from the fitted curve at half-maximal effect.

Cellular tumor antigen p53 (Homo sapiens), sequence (P04637 whole entry, looked up): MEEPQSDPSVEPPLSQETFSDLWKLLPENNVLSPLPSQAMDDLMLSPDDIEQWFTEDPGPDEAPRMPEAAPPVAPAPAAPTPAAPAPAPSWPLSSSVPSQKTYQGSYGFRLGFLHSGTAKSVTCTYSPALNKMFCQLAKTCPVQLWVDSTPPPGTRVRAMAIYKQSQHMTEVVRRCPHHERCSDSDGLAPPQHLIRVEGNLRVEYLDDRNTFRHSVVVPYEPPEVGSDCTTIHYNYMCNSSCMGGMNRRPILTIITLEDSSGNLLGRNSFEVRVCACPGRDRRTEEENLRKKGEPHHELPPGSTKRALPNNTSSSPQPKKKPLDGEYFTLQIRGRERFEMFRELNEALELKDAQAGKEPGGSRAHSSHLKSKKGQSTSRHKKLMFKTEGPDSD

SMILES	activation	Potency
Nc1ncnc2c1ncn2[C@H]1CCCO1	-5.73%	
CCCCCCCC(=O)[O-].CCCCCCCC(=O)[O-].[Zn+2]	14.1%	
CC(=O)N1C[C@H](O)C[C@H]1C(=O)O	14.2%	
C[C@@H]1CCC2C(C)(C)[C@H](O)CC[C@]2(C)[C@@]12Cc1c(O)cc3c(c1O2)CN(CCO)C3=O (stereo not given in full)	11.5%	
COc1ccccc1N1CCN(CC(C(=O)NC(C)(C)C)c2ccccc2)CC1 (stereo not given)	-12.4%	
O=c1[nH]cnc2c1ncn2[C@@H]1O[C@H](CO)[C@@H](O)[C@H]1O	-11.7% and 6.21%	
C/C(=C1\CCOC(=O)S1)N(C=O)Cc1cnc(C)nc1N	-5.86%	
C=C(COC(=O)CC(C)C)C1Cc2cc(C(C)=O)ccc2O1 (stereo not given)	-15.2%	
OCc1cccnc1	-5.02%	
COC(=O)C1=CO[C@@H](O[C@@H]2O[C@H](CO)[C@@H](O)[C@H](O)[C@H]2O)C2C1CC(O)C2C (stereo not given in full)	2.29%	
CC(=O)OCC1OC(O[C@H]2CC[C@]34C[C@]35CC(O)[C@]3(C)[C@@H]([C@H](C)CC/C=C(\C)C(=O)O)C(O)C[C@@]3(C)C5CC[C@H]4C2(C)C)C(O)C(O)C1OC1OCC(O)C(O)C1O (stereo not given in full)	-13%	
O=c1c(-c2ccccc2)c1-c1ccccc1		30.9 µM (active)
CSc1nc2cc(Oc3cccc(Cl)c3Cl)c(Cl)cc2[nH]1	-40.2%	
CCCCCN(CCCOC)C(=O)C(CCC(=O)O)NC(=O)c1ccc(Cl)c(Cl)c1 (stereo not given)	-18.6%	
O=C(Nc1ccc2[nH]nc(-c3ccncc3)c2c1)[C@@H]1CCN(CC(=O)N2CCN(c3ccc(-c4ncccn4)cc3)CC2)C1	4.47%	
Cc1nc(-c2ccc(Cl)cc2)oc1COC(C)(C)C(=O)O	1.67%	
C=C1CCC[C@]2(C)CC/C(=C(/CO)C(=O)OC)C[C@@H]12	18.8%	
C=C1C(=O)O[C@H]2[C@H]1[C@@H](OC(=O)C(C)CO)C[C@@]1(C)[C@H](O)CCC(=O)[C@H]21 (stereo not given in full)	-11.5%	
N[C@@H](Cc1ccc(O)c(I)c1)C(=O)O	-4.51%	
O=C(O)Cc1cccc(-c2cc(CCCCCCc3ccc(O[C@H]4O[C@H](CO)[C@@H](O)[C@H](O)[C@@H]4O)c(-c4cccc(CC(=O)O)c4)c3)ccc2O[C@H]2O[C@H](CO)[C@@H](O)[C@H](O)[C@@H]2O)c1	4.33%	

SMILES	activation	Potency
CC1(C)CC[C@]2(C(=O)O[C@@H]3O[C@H](CO)[C@@H](O)[C@H](O)[C@H]3O)CC[C@]3(C)C(=CCC4[C@@]5(C)CC[C@H](OC6OC(C(=O)O)C(OC7OC(CO)C(O)C(O)C7O)C(O)C6O)C(C)(C)C5CC[C@]43C)C2C1 (stereo not given in full)	-16.8%	
COc1ncnc(NS(=O)(=O)c2ccc(N)cc2)c1OC	26.8%	27.3 µM (active)
O=C(/C=C/c1ccccc1O)O[C@@H]1O[C@H](CO)[C@@H](O)[C@H](O)[C@H]1O	0%	
CCCn1c(=O)c2[nH]c(-c3ccc(OCC(=O)O)cc3)nc2n(CCC)c1=O	-5.73%	
Cc1cc(C)c2c(N)c(C(=O)NCc3ccc(Cl)cc3)sc2n1	13.4%	
CC(=O)OC1C(O)CC(O[C@@H]2O[C@H](CO)[C@@H](O)[C@H](O)[C@H]2O)C2CCC3C(=O)OC(c4ccoc4)CC3(C)C21 (stereo not given in full)	3.05%	
O=C(O)c1[nH]n(-c2ccc(S(=O)(=O)O)cc2)c(=O)c1N=Nc1ccc(S(=O)(=O)O)cc1	3.95%	
NC(=O)[C@@H]1CSSCCC(=O)N[C@@H](CCCCN=C(N)N)C(=O)NCC(=O)N[C@@H](CC(=O)O)C(=O)N[C@@H](Cc2c[nH]c3ccccc23)C(=O)N2CCC[C@H]2C(=O)N1 ([Mpa][hArg]GDWPC-NH2; disulfide 1-7)	2.82%	
CC(=O)O[C@@H]1C(=O)C(C)=C(CCC(C)CC(=O)O)[C@@]2(C)CCCC(C)(C)C12 (stereo not given in full)	0.893%	
CC(=O)Nc1ncc([N+](=O)[O-])s1	-1.69%	
C[C@H]1Oc2cc(cnc2N)-c2c(nn(C)c2C#N)CN(C)C(=O)c2ccc(F)cc21	1.43% and -2.96%	
Cc1nc(N)nc(N)c1-c1ccc(Cl)c(Cl)c1	2.82%	
COc1cc(NS(=O)(=O)c2ccc(N)cc2)nc(C)n1	-15.9%	
CCCC(O)C(CC)CO (stereo not given)	6.21%	
CC1=C(CC(=O)O)c2cc(F)ccc2C1=Cc1ccc(S(C)=O)cc1 (stereo not given)	-21.9%	
CC(C)C1(O)C=C2C(=O)CC3C(C)(C(=O)O)CCCC3(C)C2CC1 (stereo not given)	-12.2%	
CCN1C(=O)C=CC1=O	-15.7%	
CC(C)(C)c1ccc(C(O)CCCN2CCC(C(O)(c3ccccc3)c3ccccc3)CC2)cc1 (stereo not given)	5.86% and -0.341%	
C=C1C(=O)O[C@@H]2C[C@]3(C)[C@@H](CCC(C)=O)[C@@H]3C[C@H]12	5.36%	

Reference: PubChem BioAssay (NCATS)
